Laboratory results as given in PubChem BioAssay (NCATS).
Inconclusive results are not listed. Activity calls are given as the source filed them. Unless noted, calls follow the shape of the dose curve; as a rule, active = well fitted curve in the direction sought with a large enough effect; inconclusive = small, poorly fitted or top-dose-only effect, or another doubt; inactive = no such curve, though single readings can be large; an effect the other way counts as inactive or inconclusive.

Legend:
[1] = molecular target: Lysosomal acid glucosylceramidase (Homo sapiens) (UniProt P04062); test: Glucocerebrosidase-p2 (AID 348; in the data active = potency below about 10 µM; also: potency is read from the fitted curve at half-maximal effect); conditions: purified GBA, blue fluorogenic substrate, 40 min
Chain of Lysosomal acid glucosylceramidase (Homo sapiens) (P04062 whole entry, looked up): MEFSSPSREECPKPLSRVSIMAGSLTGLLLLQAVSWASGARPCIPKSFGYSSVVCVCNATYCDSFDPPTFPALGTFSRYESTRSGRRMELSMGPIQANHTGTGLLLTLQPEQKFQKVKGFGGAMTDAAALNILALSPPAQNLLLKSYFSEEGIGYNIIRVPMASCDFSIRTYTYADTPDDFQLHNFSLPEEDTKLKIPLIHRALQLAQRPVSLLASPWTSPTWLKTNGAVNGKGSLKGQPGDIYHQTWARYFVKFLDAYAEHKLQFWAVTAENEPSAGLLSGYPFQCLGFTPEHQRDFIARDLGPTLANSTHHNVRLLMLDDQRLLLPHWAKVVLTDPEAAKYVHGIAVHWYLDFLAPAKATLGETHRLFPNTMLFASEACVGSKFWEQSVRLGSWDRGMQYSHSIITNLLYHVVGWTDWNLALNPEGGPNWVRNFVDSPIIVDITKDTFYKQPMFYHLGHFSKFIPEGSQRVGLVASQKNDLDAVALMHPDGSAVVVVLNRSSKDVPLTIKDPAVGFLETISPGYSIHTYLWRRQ
Procedure, shortened: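 Compounds titrated from 0.6 nM upwards against 0.2 nM enzyme in pH 5.9 citric acid/KH2PO4, taurocholate, tween-20; blue fluorogenic substrate 80 uM, 40 min room temperature, stopped and read Ex 365/Em 440 for AC50.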

[2] = AP1 Signaling Pathway (AID 357; active = well fitted curve in either direction with a large enough effect, not every such curve was filed as active;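 also: ME-180 reporter cells stimulated with EGF at its EC50 level; % is scaled to controls: 0 for no effect and ±100 for the full control effect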); conditions: ME-180 AP-1-bla reporter, EGF-induced, beta-lactamase ratio, 5 h; at 7.69 µM (top of the series) unless noted
Procedure, shortened: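 Cells are seeded overnight, exposed to compound titrations and an EC50 level of EGF for 5 hours at 37 °C, then loaded with CCF4 dye for 2.5 hours. Beta-lactamase activity under the AP-1 element is read as a blue/green ratio.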

[3] = molecular target: Cytochrome P450 1A2 (Homo sapiens) (UniProt P05177); test: p450-cyp1a2 (AID 410; calls by dose curve; also: potency is read from the fitted curve at half-maximal effect); conditions: recombinant CYP1A2, luciferin-ME demethylation, luminescence; series mostly up to 57 µM
Chain of Cytochrome P450 1A2 (Homo sapiens) (P05177 whole entry, looked up): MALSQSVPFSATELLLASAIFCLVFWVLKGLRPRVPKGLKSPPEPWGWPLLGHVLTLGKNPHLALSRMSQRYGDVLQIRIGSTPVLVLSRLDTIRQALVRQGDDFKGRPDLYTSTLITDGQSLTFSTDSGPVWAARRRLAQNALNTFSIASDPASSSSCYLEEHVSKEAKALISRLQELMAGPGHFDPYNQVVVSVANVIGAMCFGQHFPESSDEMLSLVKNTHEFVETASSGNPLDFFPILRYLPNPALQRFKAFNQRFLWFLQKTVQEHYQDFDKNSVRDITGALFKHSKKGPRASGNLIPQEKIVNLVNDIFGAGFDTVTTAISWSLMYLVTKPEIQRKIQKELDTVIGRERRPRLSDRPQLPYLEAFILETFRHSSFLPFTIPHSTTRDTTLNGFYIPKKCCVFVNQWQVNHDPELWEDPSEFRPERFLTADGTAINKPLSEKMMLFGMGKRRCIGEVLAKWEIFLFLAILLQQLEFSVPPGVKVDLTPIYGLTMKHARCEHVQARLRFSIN
Procedure, shortened: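 20nM CYP1A2 with 100uM Luciferin-ME (at Km) in 100mM KPO4; compound preincubated 10 min, NADPH regeneration added, 60 min at room temperature. Luciferin quantified by luminescence after detection reagent; normalized to 57 uM furafylline.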

[4] = NFAT Signaling Pathway (AID 444; active = well fitted curve in either direction with a large enough effect, not every such curve was filed as active;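 also: carbachol stimulus at about its EC50 of 1 µM final; % is scaled to controls: 0 for no effect and ±100 for the full control effect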); conditions: Jurkat NFAT-bla M1, carbachol, beta-lactamase ratio, 5 h; at 7.69 µM (top of the series) unless noted
Procedure, shortened: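 Jurkat cells with NFAT-driven β-lactamase reporter and co-expressed M1 receptor, stimulated with carbachol (final 1 uM, ~EC50), compound titration, 5 h at 37 °C. CCF4 loaded 1 h at RT; 460/530 nm ratio gave %activity and AC50.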

[5] = Stat Signaling Pathway (AID 446; active = well fitted curve in either direction with a large enough effect, not every such curve was filed as active;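 also: ME-180 cervical cancer cells given 40 pM IL-6 alongside compound; SIE-controlled beta-lactamase reporter measured as 460/530 nm FRET emission ratio; % is scaled to controls: 0 for no effect and ±100 for the full control effect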); conditions: ME-180 SIE beta-lactamase reporter, IL-6 stimulated, 5 h; at 7.69 µM (top of the series) unless noted
Procedure, shortened: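 ME-180 SIE-bla cells; overnight plating; cpd + IL-6 40 pM, 5 h, 37 C; LiveBLAzer 2.5 h RT; 460/530 nm emission ratio. Normalized to 300 pM IL-6 and 125 nM JAK inhibitor controls.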

[6] = molecular target: Glucocorticoid receptor (Homo sapiens) (UniProt P04150); test: GR-GFP Redistribution (AID 450;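 active = compounds whose dose series gives a full or clear partial fitted curve of increased nuclear translocation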; also: potency is read from the fitted curve at half-maximal effect); conditions: U2OS GR-GFP nuclear translocation, laser cytometry, 2 h
Chain of Glucocorticoid receptor (Homo sapiens) (P04150 whole entry, looked up, the tested form may be a part): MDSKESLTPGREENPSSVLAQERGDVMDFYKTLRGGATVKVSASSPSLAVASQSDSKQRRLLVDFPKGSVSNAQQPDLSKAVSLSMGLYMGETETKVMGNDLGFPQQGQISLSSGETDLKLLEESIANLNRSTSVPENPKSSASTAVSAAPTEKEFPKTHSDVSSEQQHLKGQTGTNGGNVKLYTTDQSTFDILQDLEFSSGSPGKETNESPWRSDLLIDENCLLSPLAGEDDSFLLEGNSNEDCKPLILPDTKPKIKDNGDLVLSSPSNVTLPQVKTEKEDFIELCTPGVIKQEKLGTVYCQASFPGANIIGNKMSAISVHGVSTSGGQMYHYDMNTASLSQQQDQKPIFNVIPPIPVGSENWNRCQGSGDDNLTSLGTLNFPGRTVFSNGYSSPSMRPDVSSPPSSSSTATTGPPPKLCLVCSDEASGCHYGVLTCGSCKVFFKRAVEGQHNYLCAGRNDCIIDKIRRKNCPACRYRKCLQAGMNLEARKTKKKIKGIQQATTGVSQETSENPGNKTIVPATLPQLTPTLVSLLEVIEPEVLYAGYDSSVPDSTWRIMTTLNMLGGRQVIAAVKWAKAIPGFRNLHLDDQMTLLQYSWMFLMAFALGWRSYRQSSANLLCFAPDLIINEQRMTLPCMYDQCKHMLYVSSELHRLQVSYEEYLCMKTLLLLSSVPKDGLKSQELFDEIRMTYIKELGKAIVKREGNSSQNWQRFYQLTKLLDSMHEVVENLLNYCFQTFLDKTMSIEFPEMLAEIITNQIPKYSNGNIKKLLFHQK

[7] = molecular target: Glucocorticoid receptor (Homo sapiens) (UniProt P04150); test: GR-EFC Redistribution (AID 451; calls by dose curve; also: potency is read from the fitted curve at half-maximal effect); conditions: CHO-K1 GR-EFC translocation, beta-gal luminescence, 2 h
Procedure, shortened: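 CHO-K1 cells expressing nuclear EA and GR-ED fragments of b-gal; compounds titrated up to 46 uM final, 2 h at 37 C. GR nuclear translocation read as complemented b-gal luminescence after 1 h RT detection.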

[8] = molecular target: Mitogen-activated protein kinase 10 (Mus musculus) (UniProt Q61831); test: JNK3 AlphaScreen Assay (AID 530; active = well fitted curve in either direction with a large enough effect, not every such curve was filed as active;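 also: kinase came from lysate of stimulated human HepG2 cells; signal reports phosphorylation of biotinylated GST-cJun 1-79 at Ser73 with 10 µM ATP; % is scaled to controls: 0 for no effect and ±100 for the full control effect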); conditions: JNK3 lysate, c-Jun phosphorylation; series mostly up to 57.1 µM
Procedure, shortened: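 Pre-activated (IL-1β/TNFα) JNK3 in HepG2 lysates phosphorylates biotin-GST-cJun(1-79), 10 uM ATP; anti-phospho-cJun(Ser73) AlphaScreen read at room temperature, pH 7.6 Tris buffer. Compounds pre-incubated 15 min as titrations.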

[9] = molecular target: Cytochrome P450 3A4 (Homo sapiens) (UniProt P08684); test: qHTS Assay for Inhibitors and Substrates of Cytochrome P450 3A4 (AID 884); conditions: recombinant CYP3A4, Luciferin-PPXE luminescence; series mostly up to 57.1 µM; also: nearly all actives have a fitted effect of over 50% in size; also: potency is read from the fitted curve at half-maximal effect
Chain of Cytochrome P450 3A4 (Homo sapiens) (P08684 whole entry, looked up): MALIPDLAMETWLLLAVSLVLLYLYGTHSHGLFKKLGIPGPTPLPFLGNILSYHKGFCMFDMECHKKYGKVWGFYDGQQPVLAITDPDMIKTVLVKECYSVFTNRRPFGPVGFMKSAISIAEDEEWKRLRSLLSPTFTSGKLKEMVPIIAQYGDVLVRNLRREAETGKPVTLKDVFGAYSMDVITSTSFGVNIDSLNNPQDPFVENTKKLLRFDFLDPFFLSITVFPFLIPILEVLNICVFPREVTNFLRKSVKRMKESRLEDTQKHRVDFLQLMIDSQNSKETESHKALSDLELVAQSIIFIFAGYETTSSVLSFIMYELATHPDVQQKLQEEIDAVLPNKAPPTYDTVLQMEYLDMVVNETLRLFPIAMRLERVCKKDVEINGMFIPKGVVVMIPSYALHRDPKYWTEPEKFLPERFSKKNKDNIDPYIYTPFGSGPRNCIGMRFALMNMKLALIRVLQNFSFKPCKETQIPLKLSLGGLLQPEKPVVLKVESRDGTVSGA
Procedure, shortened: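 20 nM human CYP3A4 with 25 uM Luciferin-PPXE (at KM) in 200 mM KPO4, preincubated 10 min with compound; NADPH regeneration started a 60 min RT reaction. Luciferin detected by luminescence, normalized to 57 uM ketoconazole as full inhibition.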

[10] = molecular target: Cytochrome P450 3A4 (Homo sapiens) (UniProt P08684); test: qHTS Assay for Activators of Cytochrome P450 3A4 (AID 885); conditions: recombinant CYP3A4, Luciferin-PPXE luminescence, 60 min; series mostly up to 57.1 µM; also: nearly all actives have a fitted effect of over 65% in size
Procedure, shortened: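 20nM CYP3A4 + 25uM Luciferin-PPXE (=KM), 200mM KPO4; cpd 10 min RT; NADPH regen, 60 min RT; stop w/ detection buffer, 20 min; luminescence. Normalized to 57 uM ketoconazole.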

[11] = qHTS Assay for Lipid Storage Modulators (AID 1519; calls by dose curve); conditions: Drosophila S3 cells, BODIPY lipid droplet/cell ratio, laser cytometry, cells loaded with oleic acid; for activity change, negative = inhibition: at 57.5 µM (top of the series)
Procedure, shortened: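 Cells seeded at 5,000 per well were treated with compounds over a concentration series and loaded with oleic acid (400 uM, as added). Lipid droplet fluorescence (488 nm excitation, 500-530 nm channel) was read by laser-scanning cytometry and normalized to 20 uM Triacsin C.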

[12] = molecular target: Dual specificity protein kinase CLK4 (Homo sapiens) (UniProt Q9HAZ1); test: qHTS Assay for Inhibitors of CDC-like Kinase 4 (ADP-Glo Assay) (AID 1771); conditions: recombinant CLK4, ADP-Glo luminescence; series mostly up to 80 µM; also: nearly all actives have a fitted effect of over 70% in size; also: potency is read from the fitted curve at half-maximal effect
Chain of Dual specificity protein kinase CLK4 (Homo sapiens) (Q9HAZ1 whole entry, looked up): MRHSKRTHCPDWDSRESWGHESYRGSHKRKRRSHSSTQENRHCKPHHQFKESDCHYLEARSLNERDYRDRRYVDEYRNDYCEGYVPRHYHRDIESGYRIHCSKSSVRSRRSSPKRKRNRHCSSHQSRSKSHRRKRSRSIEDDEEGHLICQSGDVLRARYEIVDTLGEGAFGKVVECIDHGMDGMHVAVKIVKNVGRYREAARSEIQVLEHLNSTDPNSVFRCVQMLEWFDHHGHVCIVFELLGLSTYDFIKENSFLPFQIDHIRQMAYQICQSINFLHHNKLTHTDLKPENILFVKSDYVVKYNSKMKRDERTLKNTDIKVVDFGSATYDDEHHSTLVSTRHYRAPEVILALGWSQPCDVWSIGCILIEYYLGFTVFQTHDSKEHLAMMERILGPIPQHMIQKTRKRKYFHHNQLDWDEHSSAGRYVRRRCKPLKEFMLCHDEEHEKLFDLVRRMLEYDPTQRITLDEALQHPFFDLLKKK
Procedure, shortened: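 25 nM Clk4 with 100 uM RS repeat peptide and 1 uM ATP (final) in buffer with 2 mM MgCl2, 0.5 mM EGTA, 2.5 mM DTT, 0.01% Triton X-100; 1 h at room temperature; ADP-Glo luminescence for ADP formed.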

[13] = Primary qHTS for small molecule stabilizers of the endoplasmic reticulum resident proteome: Secreted ER Calcium Modulated Protein (SERCaMP) assay (AID 1508630); conditions: SH-SY5Y GLuc-SERCaMP (Gaussia luciferase released on ER calcium loss) secretion, thapsigargin, luminescence; series mostly up to 38.4 µM; also: % is scaled to controls: 0 for no effect and ±100 for the full control effect
Procedure, shortened: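 GLuc-SERCaMP-expressing SH-SY5Y cells, pretreated 16 h with compound, are challenged with thapsigargin to empty ER calcium stores; after 4 h, coelenterazine is added directly to the medium and luminescence is imaged.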

[14] = molecular target: Rap guanine nucleotide exchange factor 4 (Homo sapiens) (UniProt Q8WZA2); test: Confirmatory qHTS for antagonist of cAMP-regulated guanine nucleotide exchange factor 4 (EPAC2) (AID 1645885); conditions: EPAC2 Rap1B-BODIPY-GDP exchange fluorescence, biochemical; series mostly up to 114 µM; also: % is scaled to controls: 0 for no effect and ±100 for the full control effect; nearly all actives have a fitted effect of over 25% in size
[15] = molecular target: 3',5'-cyclic-AMP phosphodiesterase 4B (Homo sapiens) (UniProt Q07343); test: qHTS Assay for Inhibitors of PDE-IV (AID 607; active = well fitted activation curve with a large enough effect in the main read-out, with a control signal flat, not every such curve was filed as active; also: % of control where 0% means no effect); conditions: HEK293 ACTOne CNG channel cells, membrane potential fluorescence; series mostly up to 22.9 µM
Chain of 3',5'-cyclic-AMP phosphodiesterase 4B (Homo sapiens) (Q07343 whole entry, looked up): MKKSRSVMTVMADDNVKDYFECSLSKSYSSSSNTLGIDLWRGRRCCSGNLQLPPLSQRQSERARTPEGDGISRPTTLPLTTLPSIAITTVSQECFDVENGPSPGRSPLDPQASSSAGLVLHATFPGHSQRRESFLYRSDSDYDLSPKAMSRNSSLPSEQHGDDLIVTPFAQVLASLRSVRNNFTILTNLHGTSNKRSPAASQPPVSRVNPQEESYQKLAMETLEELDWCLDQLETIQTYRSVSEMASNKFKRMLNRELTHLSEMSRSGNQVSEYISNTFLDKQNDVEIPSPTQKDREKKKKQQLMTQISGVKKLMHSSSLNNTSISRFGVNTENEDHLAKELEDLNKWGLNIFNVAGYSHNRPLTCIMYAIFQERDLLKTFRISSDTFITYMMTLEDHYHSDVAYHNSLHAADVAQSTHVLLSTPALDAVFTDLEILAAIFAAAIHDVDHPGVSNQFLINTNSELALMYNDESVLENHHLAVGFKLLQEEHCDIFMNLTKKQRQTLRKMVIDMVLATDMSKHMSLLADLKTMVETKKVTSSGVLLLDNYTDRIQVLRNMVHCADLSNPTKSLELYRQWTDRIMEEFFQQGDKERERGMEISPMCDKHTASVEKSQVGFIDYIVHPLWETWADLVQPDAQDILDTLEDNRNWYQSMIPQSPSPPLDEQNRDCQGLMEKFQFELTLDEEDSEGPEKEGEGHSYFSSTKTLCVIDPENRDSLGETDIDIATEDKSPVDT
Procedure, shortened: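 ACTOne HEK293 cells carry a modified cAMP-gated CNG channel and express endogenous PDE4; plated 1000 cells/well, compounds up to 22.9 uM final. Membrane-potential dye fluorescence (ex 535/em 590) was read; parental cells received 10 uM forskolin + 100 uM RO 20-1724.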

[16] = molecular target: Dual specificity protein kinase CLK4 (Homo sapiens) (UniProt Q9HAZ1); test: qHTS Assay for Inhibitors of CDC-like Kinase 4 (Kinase-Glo Assay) (AID 1770); conditions: recombinant Clk4, Kinase-Glo ATP depletion luminescence; series mostly up to 66.7 µM; also: % is scaled to controls: 0 for no effect and ±100 for the full control effect; nearly all actives have a fitted effect of over 65% in size
Procedure, shortened: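 Recombinant human Clk4 (25 nM) phosphorylated RS repeat peptide (100 uM) with 1 uM ATP in Tris pH 7.5/MgCl2/EGTA/DTT/Triton buffer for 4.5 h at room temperature. Residual ATP was quantified by Kinase-Glo luciferase luminescence.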

[17] = molecular target: Dual specificity protein kinase CLK4 (Homo sapiens) (UniProt Q9HAZ1); test: qHTS Assay for Inhibitors of CDC-like Kinase 4 (ADP-FP Assay) (AID 1795); conditions: Transcreener ADP fluorescence polarization; series mostly up to 50 µM; also: % is scaled to controls: 0 for no effect and ±100 for the full control effect; nearly all actives have a fitted effect of over 60% in size
Procedure, shortened: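 Recombinant human Clk4 (6.25 nM) phosphorylated RS repeat peptide (100 uM) with 1 uM ATP in Tris pH 7.5/MgCl2/EGTA/DTT/Triton buffer for one hour. ADP was quantified by Transcreener competitive fluorescence polarization against an ADP calibration curve.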

[18] = molecular target: Ubiquitin carboxyl-terminal hydrolase 1 (Homo sapiens) (UniProt O94782); test: Inhibitors of USP1/UAF1: Pilot qHTS (AID 504865); conditions: purified USP1/UAF1, Ub-rhodamine cleavage fluorescence; series mostly up to 54.9 µM;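 also: rhodamine fluorescence freed from ubiquitin-rhodamine substrate followed over time; top concentration of the series differs between compounds; % is scaled to controls: 0 for no effect and ±100 for the full control effect; nearly all actives have a fitted effect of over 35% in size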
Chain of Ubiquitin carboxyl-terminal hydrolase 1 (Homo sapiens) (O94782 whole entry, looked up): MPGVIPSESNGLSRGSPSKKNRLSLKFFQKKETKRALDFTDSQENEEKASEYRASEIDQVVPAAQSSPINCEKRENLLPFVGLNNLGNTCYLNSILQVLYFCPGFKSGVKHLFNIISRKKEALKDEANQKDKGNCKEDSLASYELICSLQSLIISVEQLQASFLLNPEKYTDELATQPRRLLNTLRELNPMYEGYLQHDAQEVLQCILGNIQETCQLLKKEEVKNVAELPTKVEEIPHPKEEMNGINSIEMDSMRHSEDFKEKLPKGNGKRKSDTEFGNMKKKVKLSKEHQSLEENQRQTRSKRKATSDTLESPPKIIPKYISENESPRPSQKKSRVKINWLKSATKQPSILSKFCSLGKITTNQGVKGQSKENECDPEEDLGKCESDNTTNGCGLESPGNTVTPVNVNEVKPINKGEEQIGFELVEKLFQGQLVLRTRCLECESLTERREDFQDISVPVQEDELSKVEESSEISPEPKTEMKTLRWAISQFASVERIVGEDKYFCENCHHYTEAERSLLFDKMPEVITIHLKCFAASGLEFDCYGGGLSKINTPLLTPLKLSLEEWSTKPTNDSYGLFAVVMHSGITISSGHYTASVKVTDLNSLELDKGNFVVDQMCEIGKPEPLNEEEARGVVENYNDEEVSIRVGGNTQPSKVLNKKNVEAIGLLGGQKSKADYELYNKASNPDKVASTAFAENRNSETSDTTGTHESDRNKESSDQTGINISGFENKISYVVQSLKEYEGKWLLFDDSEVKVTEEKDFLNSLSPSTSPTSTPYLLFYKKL
Procedure, shortened: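 USP1/UAF1 complex (1nM) preincubated with compound 15 min at room temperature, then Ub-Rho substrate (150nM final) added. Fluorescence read kinetically at 480/540 nm, 6 reads every 60 seconds. Buffer: 50mM HEPES pH 7.8, 0.5mM EDTA, 0.1 mg/ml BSA, 1mM TCEP, 0.01% Tween-20.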

[19] = measured here: cell count channel max response
[20] = measured here: lipid channel max response

COc1ccccc1-c1cc(NCc2cccc(C)c2)ncn1
Potency [1]: > 11.4 µM (inactive) | activity change, negative = inhibition [2]: -9.64% (inactive) | Potency [3]: 1.58 µM (active) | activity change, negative = inhibition [4]: 1.95% (inactive) | activity, negative = inhibition [5]: -2.82% (inactive) | Potency [6]: > 46 µM (inactive) | Potency [7]: > 46 µM (inactive) | outcome [8]: inactive | Potency [9]: 6.31 µM (active) | Potency [10]: inactive | activity change, negative = inhibition [11]: -23.2% (inactive) | max response [11, 19]: 4.86% | max response [11, 20]: -16.7% | Potency [12]: 35.5 µM (active) | Potency [13]: inactive | Potency [14]: inactive

COc1ncc2nc(-c3ccccc3)c(=O)n(C)c2n1
Potency [1]: > 11.4 µM (inactive) | activity change, negative = inhibition [2]: -19.1% (inactive) | Potency [3]: 1.58 µM (active) | activity change, negative = inhibition [4]: 11.3% (inactive) | activity, negative = inhibition [5]: -14.9% (inactive) | Potency [6]: > 9.22 µM (inactive) | Potency [7]: > 46 µM (inactive) | outcome [8]: inactive | Potency [15]: inactive | activity change, negative = inhibition [11]: 6.24% (inactive) | max response [11, 19]: 20% | max response [11, 20]: 24.3% | Potency [16]: inactive | Potency [12]: inactive | Potency [17]: inactive | Potency [18]: inactive | Potency [13]: inactive

Cc1noc(C)c1-c1cc(NC2CCNCC2)ncn1
Potency [1]: > 11.4 µM (inactive) | activity change, negative = inhibition [2]: 8.23% (inactive) | Potency [3]: 0.126 µM (active) | activity change, negative = inhibition [4]: 8.17% (inactive) | activity, negative = inhibition [5]: 5.01% (inactive) | Potency [6]: > 46 µM (inactive) | Potency [7]: > 46 µM (inactive) | outcome [8]: inactive | Potency [15]: inactive | Potency [9]: inactive | activity change, negative = inhibition [11]: 3.45% (inactive) | max response [11, 19]: -17.1% | max response [11, 20]: -14.9% | Potency [16]: inactive | Potency [12]: inactive | Potency [17]: inactive | Potency [18]: inactive | Potency [13]: inactive

N#CCCn1c(=O)c(-c2ccc(Cl)cc2)nc2cnc(Oc3ccccc3)nc21
Potency [1]: > 11.4 µM (inactive) | activity change, negative = inhibition [2]: -26.3% (inactive) | Potency [3]: 0.501 µM (active) | activity change, negative = inhibition [4]: -9.95% (inactive) | activity, negative = inhibition [5]: -6.74% (inactive) | Potency [6]: > 9.22 µM (inactive) | Potency [7]: > 46 µM (inactive) | outcome [8]: inactive | Potency [15]: inactive | activity change, negative = inhibition [11]: 4.78% (inactive) | max response [11, 19]: 19.6% | max response [11, 20]: 24.2% | Potency [16]: inactive | Potency [12]: inactive | Potency [17]: inactive | Potency [18]: inactive | Potency [13]: inactive

Cc1nc2cnc(N3CCN(C)CC3)nc2n(C)c1=O
Potency [1]: > 11.4 µM (inactive) | activity change, negative = inhibition [2]: 2.98% (inactive) | Potency [3]: 12.6 µM (active) | activity change, negative = inhibition [4]: 8.62% (inactive) | activity, negative = inhibition [5]: -15% (inactive) | Potency [6]: > 9.22 µM (inactive) | Potency [7]: > 46 µM (inactive) | outcome [8]: inactive | Potency [15]: inactive | activity change, negative = inhibition [11]: 3.28% (inactive) | max response [11, 19]: 5.81% | max response [11, 20]: 7.23% | Potency [16]: inactive | Potency [12]: inactive | Potency [17]: inactive | Potency [18]: inactive | Potency [13]: inactive
